# Compound activity from PubChem.
# Rab9 promoter act: qHTS Assay for Rab9 Promoter Activators; Huh7 Rab9 promoter-luciferase reporter, luminescence, 24 h; Potency, µM (titrated, usually from 9.22 µM), for inactives: at the highest dose activation, negative = inhibition, actives largely listed as activators; actives 2.8% (n = 320,000); AID 485297, 2010; also: % of control where 0% means no effect; nearly all actives have a fitted effect of over 60% in size
#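 Quantitative HTS format; Huh7 Rab9-luciferase reporter cells (1500/well) receive compound 2 h post-plating, incubate 24 h at 37 °C, then get luciferase reagent for 10 min before luminescence reading.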
# FLuc counter: qHTS profiling assay for firefly luciferase inhibitor/activator using purifed enzyme and Km concentrations of substrates (counterscreen for miR-21 project) | Luciferin 4-monooxygenase (Photinus pyralis), P08659 | purified FLuc, Km substrates, luminescence inhibition | Potency, µM (top dose mostly 57.5 µM), inactives show at the top dose activity change, negative = inhibition, actives largely listed as inhibitors | actives 6.9% (n = 360,000);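 also: plate controls were vehicle for no effect and reference inhibitor for full effect; nearly all actives have a fitted effect of over 55% in size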
# Target sequence (P08659 whole entry, looked up): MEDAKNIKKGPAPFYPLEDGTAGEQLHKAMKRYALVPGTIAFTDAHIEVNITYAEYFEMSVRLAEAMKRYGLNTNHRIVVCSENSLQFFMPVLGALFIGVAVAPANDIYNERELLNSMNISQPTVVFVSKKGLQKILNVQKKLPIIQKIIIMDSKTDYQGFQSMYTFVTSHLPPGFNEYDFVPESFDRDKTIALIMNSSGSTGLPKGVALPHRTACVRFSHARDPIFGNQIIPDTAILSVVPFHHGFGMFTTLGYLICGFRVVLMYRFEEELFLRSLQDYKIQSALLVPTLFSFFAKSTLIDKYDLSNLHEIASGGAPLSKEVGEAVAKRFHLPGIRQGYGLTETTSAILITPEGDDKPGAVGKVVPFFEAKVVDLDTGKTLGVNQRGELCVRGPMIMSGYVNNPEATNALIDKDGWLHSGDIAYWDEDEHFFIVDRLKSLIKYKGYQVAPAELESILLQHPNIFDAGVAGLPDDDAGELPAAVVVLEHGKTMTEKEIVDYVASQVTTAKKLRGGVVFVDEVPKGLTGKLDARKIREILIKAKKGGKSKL
#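 Purified P. pyralis luciferase (10nM final) with 10uM D-luciferin and 10uM ATP (Km levels) in 50mM Tris acetate pH 7.5, 10mM Mg acetate, 0.01% Tween-20, 0.05% BSA; qHTS 6-point titration, ~60 µM downward; luminescence read.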
# SMN2 splice enh: qHTS Assay for Enhancers of SMN2 Splice Variant Expression; Potency, µM (titrated, usually from 46.1 µM), without a hit: top-dose activity change, positive = activation, usual class: activators; HEK293 SMN2-luciferase splicing reporter, luminescence, 30-36 h; actives 2.8% (n = 210,000); also: % of control where 0% means no effect; nearly all actives have a fitted effect of over 55% in size
#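 qHTS luciferase splicing reporter: luminescence rises when SMN2 exon 7 is included in transfected HEK293 cells. Compound exposure lasted 30-36 h at 37C, with 4.5 mM final sodium butyrate as control, followed by a ONE-Glo read.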
# NPC1 prom act: qHTS Assay for NPC1 Promoter Activators; Huh7 NPC1 promoter luciferase reporter, 24 h; Potency, µM (top dose mostly 9.22 µM), without a hit: at the top dose activation, most hits filed as activators; actives 2.4% (n = 320,000); also: % of control where 0% means no effect; nearly all actives have a fitted effect of over 60% in size
#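 Quantitative HTS used a cell-based reporter: Huh7 cells stably bearing the NPC1 promoter upstream of luciferase were treated with compounds for 24 h, and promoter activation was read as luminescence.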
# ELG1 repair inh: qHTS screen for small molecules that inhibit ELG1-dependent DNA repair in human embryonic kidney (HEK293T) cells expressing luciferase-tagged ELG1; HEK293T ELG1-luciferase reporter, luminescence, 16 h; DNA damage induced by 5-fluorouridine; Potency, µM (series often up to 46.1 µM), inactives show top-dose activity change, negative = inhibition, actives largely listed as inhibitors; actives 2.3% (n = 330,000); AID 504467, 2011; also: % is scaled to controls: 0 for no effect and ±100 for the full control effect; nearly all actives have a fitted effect of over 55% in size
#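 Quantitative HTS, concentration-response format. 2,000 cells/well co-treated with 5-fluorouridine and compound, 16 hr in 5% CO2 at 37 °C; ONE-Glo luminescence read after 30 min.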
# ELG1 genotox: qHTS screen for small molecules that induce genotoxicity in human embryonic kidney (HEK293T) cells expressing luciferase-tagged ELG1 | HEK293T ELG1-luciferase reporter, luminescence, 16 h | Potency, µM (doses to about 46 µM), for inactives: at the top dose activity change, positive = activation, hits mostly activators | actives 1.3% (n = 330,000) | AID 504466, 2011; also: % of control where 0% means no effect; nearly all actives have a fitted effect of over 60% in size
#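 Cells (2,000/well) expressing the ELG1-luciferase fusion are dosed by pin tool and kept 16 hr at 37 °C, 5% CO2. Signal comes from ONE-Glo luciferase reagent after 30 min at room temperature.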
# Active calls of the source: *; ? = inconclusive; / = not tested or not shown; [ ] = another dose, or the depositor's remark. Most compounds without a hit are left out; they make up all but 9.2% or so of the library. Calls follow the shape of the dose curve; as a rule, active = well fitted curve in the direction sought with a large enough effect; inconclusive = small, poorly fitted or top-dose-only effect, or another doubt; inactive = no such curve, though single readings can be large; an effect the other way counts as inactive or inconclusive. Potency is read from the fitted curve at half-maximal effect.
SMILES,Rab9 promoter act,FLuc counter,SMN2 splice enh,NPC1 prom act,ELG1 repair inh,ELG1 genotox
Cc1ccccc1C(=O)N1CCN(c2ccc(NC(=O)c3ccc4c(c3)OCO4)cc2)CC1,-11.3%,2.3%,/,-6.0%,5.8µM*,-19.6%
Cc1cc(NC(=O)c2noc3c2CCCCC3)nn1Cc1ccc(Cl)cc1,-3.4%,13.5µM*,-34.5%,-3.8%,1.5%,0.0%
COc1ccc2nc3oc(C(=O)N4CC(C)CC(C)C4)cc3cc2c1 (configuration not stated),12.0%,21.3µM*,/,-1.4%,?,2.8%
CCCn1nc(C(=O)NC2CCCc3ccccc32)c2ccccc2c1=O (configuration not stated),-7.4%,-1.5%,-23.7%,-3.3%,16.4µM*,-4.6%
CN(C)C(=O)c1ccc(NC(=O)COC(=O)C2(c3ccccc3)CCCC2)cc1,/,/,/,/,?,-6.7%
Nc1ccccc1NC1CCCCC1,-9.4%,-0.5%,10.7%,-10.2%,0.8%,0.4%
COc1cccc(C(=O)Nc2nnc(-c3ccccc3)s2)c1OC,1.78µM*,12µM*,/,2.51µM*,?,?
CSc1nnc(NC(=O)c2ccc(S(=O)(=O)N(C)C)cc2)s1,0.562µM*,10.7µM*,12.6µM*,1.58µM*,?,?
COc1ccccc1N1CCN(C(=O)/C=C/c2ccc3c(c2)OCO3)CC1,1.2%,-9.3%,-9.6%,-3.2%,-3.1%,-6.1%
CC1CN(C(=O)CCNC(=O)c2ccc(Cl)cc2)CC(C)O1 (configuration not stated),-1.0%,-0.1%,/,-3.7%,25.7%,-0.4%
CC(=O)N1CCCc2cc(S(=O)(=O)N3CCC(C(=O)NC4CCC(C)CC4)CC3)ccc21 (configuration not stated),/,1.6%,/,/,/,/
C=CCn1c(C)cc(C(=O)CSc2nc3ccccc3c(=O)[nH]2)c1C,0.794µM*,9.53µM*,-38.0%,?,?,2.91µM*
O=C(Nc1sc2c(c1C(=O)N1CCCCC1)CCCC2)c1ccccc1Cl,/,-19.5%,-12.7%,/,/,/
COc1ccc(NC(=O)Nc2ccc(N(C)C)cc2)cc1,2.24µM*,3.01µM*,12.6µM*,2.51µM*,?,?
CSc1ccccc1NC(=O)c1noc(C)c1[N+](=O)[O-],-8.0%,2.3%,/,-5.2%,10.7%,-0.1%
Cc1ccc(NC2=NC(c3ccc(F)cc3)n3c(nc(C)cc3=O)N2)cc1 (configuration not stated),-0.7%,2.1%,/,-1.3%,-5.7%,-0.6%
CCOC(=O)c1sc2ccccc2c1S(=O)(=O)N1CCN(c2cccc(C)c2)C(C)C1 (configuration not stated),/,4.4%,/,/,/,/
C/C(=N\Nc1ccc([N+](=O)[O-])cc1)c1cccc(N)c1,?,19µM*,?,?,8.1%,13.8%
Clc1cccc(Cl)c1Cn1ccc(C2CC2)n1,3.16µM*,12µM*,?,?,?,?
CCn1c(SCC(=O)Nc2ccc3c(c2)OCCO3)nnc1-c1ccco1,2.9%,15.1µM*,-8.3%,-1.2%,-4.0%,-2.0%
CC(=O)Nc1ccc(NC(=O)c2cc(=O)c3ccccc3o2)cc1,-0.3%,1.2%,-2.4%,14.5%,?,-18.8%
CCN1CCN(c2cc(C)c3cc(NC(=O)c4cccc(OC)c4)ccc3n2)CC1,20.2%,19µM*,/,16.1%,?,12.3%
COC(=O)CCC(=O)NNC(=O)Cc1ccccc1,-5.9%,-1.9%,/,0.9%,-3.0%,-1.7%
CCOC(=O)N/N=C(C)/C=C/c1ccccc1,?,?,18.4%,19.3%,?,16.7%
